High-throughput results from PubChem BioAssay.
MCF10A rereplic: A quantitative high throughput screen for small molecules that induce DNA re-replication in MCF 10a normal breast cells. hit rate 2.9% among 350,000. AID 624296, 2012. MCF 10A DNA re-replication, Hoechst nuclear intensity, 48 h. Potency, µM (highest dose often 46.1 µM), actives largely listed as activators; note: nearly all actives have a fitted effect of over 50% in size
KB-V1 MDR tox: qHTS assay for MDR1-selective chemotherapeutics: Primary screen using the drug-selected MDR subline cells KB-V1; Potency, µM (titrated, usually from 46.1 µM), usual class: cytotoxic; KB-V1 MDR cells viability, CellTiter-Glo, 72 h; hit rate 3.4% among 400,000; AID 1347076, 2019; note: nearly all actives have a fitted effect of over 60% in size
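Following 72 h at 37 degrees C with compound, KB-V1 cell viability was read by CellTiter-Glo luminescence, medium being phenol-red-free DMEM plus 10% FBS; concentration-response parameters came from normalized, curve-fitted qHTS data.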
HT1080 IDH1KD tx: qHTS for induction of synthetic lethality in tumor cells producing 2HG: qHTS for the HT-1080-IDH1KD cell line; HT-1080 IDH1 knockdown viability, ATP luminescence, 48 h; Potency, µM (titrated, usually from 46.1 µM), hits mostly cytotoxic; hit rate 2% among 360,000
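Cytotoxicity counter-line: IDH1KD HT-1080, 48 h, CellTiter-Glo. Curves classed by r2, magnitude and activity.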
HT1080NT lethal: qHTS for induction of synthetic lethality in tumor cells producing 2HG: qHTS for the HT-1080-NT fibrosarcoma cell line | HT-1080-NT fibrosarcoma viability, CellTiter-Glo ATP luminescence, 48 h | Potency, µM (highest dose often 46.1 µM), hits mostly cytotoxic | AID 686970, 2013 | hit rate 1.6% among 360,000;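 note: NT is the 2HG producing partner of a matched IDH1 knockdown line; nearly all actives have a fitted effect of over 55% in size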
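Compounds were tested in concentration-response format on HT-1080-NT cells for 48 hours at 37 degrees C. Cell viability came from CellTiter-Glo luminescence; curves were classified by r2, response magnitude and activity.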
KB-3-1 tox: qHTS assay for MDR1-selective chemotherapeutics: Primary screen using the parental adenocarcinoma cell KB-3-1. KB-3-1 viability, CellTiter-Glo ATP luminescence, 72 h. Potency, µM (series often up to 46.1 µM), most hits filed as cytotoxic. hit rate 1.4% among 400,000. AID 1347075, 2019; note: nearly all actives have a fitted effect of over 60% in size
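Multi-concentration cytotoxicity screen in KB-3-1 cells grown in DMEM lacking phenol red with 10% FBS. After 72 h at 37 °C with compound, ATP-dependent luminescence was recorded.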
SW480 rerep: A quantitative high throughput screen for small molecules that induce DNA re-replication in SW480 colon adenocarcinoma cells | hit rate 1.8% among 340,000 | SW480 DNA re-replication, Hoechst DNA content imaging, 48 h | Potency, µM (series often up to 46.1 µM), actives largely listed as activators; note: nearly all actives have a fitted effect of over 55% in size
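First, 250 cells per well were seeded. Next, compound or vehicle (23 nL) was pinned in, plates sat 48 hr at 37 C. Finally Hoechst was added for 40 min before fluorescence scanning.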
Each line names hits and unclear results; the compound was inactive in the other large screens; ! = not active in a repeat. Rows were chosen to be rich in hits. Some 8% of all compounds tested hit in one or more screens of this group. Calls come from the whole dose curve; as a rule, active = well fitted curve in the direction sought with a large enough effect; inconclusive = small, poorly fitted or top-dose-only effect, or another doubt; inactive = no such curve, though single readings can be large; an effect the other way counts as inactive or inconclusive.

COc1ccc(-c2nn(-c3ccccc3)cc2/C=N/NC(N)=S)cc1OC	MCF10A rereplic 1.64µM, KB-V1 MDR tox inconclusive, HT1080 IDH1KD tx 0.651µM, HT1080NT lethal 0.731µM, SW480 rerep 2.06µM
N#Cc1c(N)oc(-c2ccc3c(c2)OCO3)c1-c1ccc2c(c1)OCO2	KB-V1 MDR tox 16µM
Cc1cc(NC(=O)c2ccc3nc(-c4ccccc4)c(-c4ccccc4)nc3c2)no1	MCF10A rereplic 9.2µM, KB-V1 MDR tox inconclusive, SW480 rerep inconclusive
Cc1cccc(OC2(c3ccccc3)OC(=O)c3ccccc32)c1C (stereo unspecified)	KB-V1 MDR tox 14.6µM, SW480 rerep inconclusive
Cc1cc2ncc(-c3ccccc3)nc2cc1C	SW480 rerep inconclusive
CC(C)Oc1ccc(C(=O)Nc2cc(S(=O)(=O)N3CCOCC3)ccc2N2CCOCC2)cc1	MCF10A rereplic inconclusive, KB-V1 MDR tox 16µM, HT1080 IDH1KD tx inconclusive, KB-3-1 tox inconclusive, SW480 rerep inconclusive
Cc1cc(=O)n2c(C(=O)Nc3ccc(Br)cc3)c(C(=O)Nc3ccccc3)sc2n1	none (no result: MCF10A rereplic, HT1080 IDH1KD tx, HT1080NT lethal, SW480 rerep)
C=CCn1c(=NC(=O)c2cc(-c3cccs3)nc3ccccc23)sc2cc(S(N)(=O)=O)ccc21	MCF10A rereplic inconclusive, SW480 rerep 21µM
CCOC(=O)c1c(C)nc(C(Cl)(Cl)Cl)nc1N	none
COC(=O)C1=C(C)Nc2[nH]c(=S)[nH]c(=O)c2C1c1ccc(OC)cc1 (stereo unspecified)	none
COCCn1c(SCC(=O)c2ccc(OC)cc2)nc2cc(C(=O)NC3CCCC3)ccc2c1=O	none (no result: MCF10A rereplic, HT1080 IDH1KD tx, HT1080NT lethal, SW480 rerep)
CCC/C(C#Cc1ccsc1)=C1/c2ccccc2C(=O)N1c1ccccc1	MCF10A rereplic 23µM, KB-V1 MDR tox inconclusive, HT1080 IDH1KD tx inconclusive, SW480 rerep inconclusive
CSc1ccccc1OCc1cc(C(=O)NCCN2CCCc3ccccc32)no1	HT1080 IDH1KD tx 12µM
Cc1ccc(C)c(CN2CCC(CNC(=O)Nc3ccc(Br)cc3F)CC2)c1	MCF10A rereplic inconclusive, KB-V1 MDR tox inconclusive, HT1080 IDH1KD tx inconclusive, HT1080NT lethal 16µM, KB-3-1 tox inconclusive, SW480 rerep inconclusive
COc1ccc(S(=O)(=O)Cc2ccc(C(=O)N3CCN(c4cccc(C)c4C)CC3)o2)cc1	MCF10A rereplic inconclusive, KB-V1 MDR tox inconclusive, HT1080 IDH1KD tx inconclusive, KB-3-1 tox inconclusive, SW480 rerep 21µM
CN1CCN(C(=O)/C=C/c2ccc(Cl)cc2)CC1	HT1080 IDH1KD tx inconclusive
O=C(CCc1nc2ccccc2c(=O)[nH]1)Nc1cc(Cl)ccc1N1CCCC1	KB-V1 MDR tox 15µM
Cc1cc(C)n(CC(O)COc2ccc(Cl)cc2Cl)n1 (stereo unspecified)	KB-V1 MDR tox 10.3µM, KB-3-1 tox inconclusive
O=C(CS(=O)(=O)c1ccccc1)Nc1nc(-c2ccccc2)cs1	none
COc1ccccc1OCc1ccc(C(=O)NC(C)(C)C)o1	none
COc1ccc(C2CC(c3cccs3)=NN2C(=O)CCl)cc1OC (stereo unspecified)	MCF10A rereplic 3.26µM, KB-V1 MDR tox inconclusive, HT1080 IDH1KD tx 7.31µM, HT1080NT lethal 4.61µM, KB-3-1 tox inconclusive, SW480 rerep 2.06µM
CN(C)Cc1c(C(=O)N/N=C/c2ccccc2OCc2c(F)cccc2Cl)nnn1-c1nonc1N	MCF10A rereplic inconclusive, KB-V1 MDR tox inconclusive, HT1080 IDH1KD tx 8.2µM, HT1080NT lethal 11.6µM, KB-3-1 tox inconclusive, SW480 rerep inconclusive
O=C(Nc1ccc(N2CCN(c3ncccc3C(F)(F)F)CC2)nc1)c1cccs1	MCF10A rereplic inconclusive, KB-V1 MDR tox 18µM, HT1080 IDH1KD tx 21µM, HT1080NT lethal 18µM, KB-3-1 tox 16µM
c1ccc(CCCCN2C(Nc3ccccc3)=NC[C@@H]2Cc2ccccc2)cc1	MCF10A rereplic inconclusive
O=C(NC1CC1)C1CCN(C2CCN(Cc3ccccc3C(F)(F)F)CC2)CC1	none
COc1cccc(-c2nn(-c3ccc(C)cc3)cc2C(=O)NCC2CCCO2)c1 (stereo unspecified)	KB-V1 MDR tox inconclusive, KB-3-1 tox inconclusive
CSCCC(NS(=O)(=O)c1ccc2ccccc2c1)C(=O)OCC(=O)c1ccc(C(C)C)cc1 (stereo unspecified)	KB-V1 MDR tox 18µM, SW480 rerep inconclusive
O=C(Nc1cccc(-c2cnc3ccccc3n2)c1)c1cccc(NC(=O)c2ccco2)c1	MCF10A rereplic 15µM, KB-V1 MDR tox inconclusive, HT1080 IDH1KD tx inconclusive, HT1080NT lethal inconclusive, KB-3-1 tox inconclusive
C[C@H](NC(=O)c1[nH]cnc1C(=O)Nc1ccccc1F)c1ccccc1	KB-V1 MDR tox 18µM, KB-3-1 tox inconclusive (no result: MCF10A rereplic, SW480 rerep)
O=C(C[C@H]1C(=O)N(CCc2ccccc2)C[C@@H]1Cc1ccccc1)Nc1ccccc1	KB-V1 MDR tox 21µM!, KB-3-1 tox inconclusive
COc1ccc(C(=O)NCCS(=O)(=O)N(C)C2CCCCC2)cc1	KB-V1 MDR tox 18µM
O=C(COC(=O)C1CCN(c2ccc(C(F)(F)F)cn2)CC1)Nc1ccc(F)cc1[N+](=O)[O-]	none
CCN(CC)c1ccc(NC(=O)c2ccc(=O)[nH]c2)cc1S(=O)(=O)Nc1ccccc1OC	MCF10A rereplic inconclusive, HT1080 IDH1KD tx inconclusive, HT1080NT lethal inconclusive, KB-3-1 tox 10µM, SW480 rerep inconclusive
COc1ccc(-n2c(C)cc3cc(OC(C)=O)ccc32)cc1	MCF10A rereplic inconclusive, HT1080 IDH1KD tx inconclusive, SW480 rerep inconclusive
COCCNC(=O)c1cc2c(-c3ccc(Cl)cc3)nn(C)c2s1	none
CCOc1ccc(C(=O)N2CCN(S(=O)(=O)c3ccc4c(c3)OCCO4)CC2)cc1OCC	none
CN1CCN(c2ccc(Cl)cc2NC(=O)c2cc(=O)[nH]c3ccccc23)CC1	none
COc1cccc(CNC(=O)Cc2ccc(-c3ccccc3)cc2)c1	MCF10A rereplic 10µM, KB-V1 MDR tox inconclusive, HT1080 IDH1KD tx 18µM, HT1080NT lethal inconclusive, KB-3-1 tox inconclusive, SW480 rerep inconclusive
CN(CC(=O)Nc1cccc(F)c1)C(=O)c1cc(-c2cccs2)nn1-c1ccccc1	MCF10A rereplic inconclusive, KB-V1 MDR tox inconclusive
CCCC(=O)N1CCN(c2nc3ccc(Br)cc3s2)CC1	MCF10A rereplic inconclusive, HT1080 IDH1KD tx inconclusive, HT1080NT lethal inconclusive, KB-3-1 tox inconclusive
CC(=O)c1cccc(NC(=O)c2ccccc2N(Cc2ccccc2)S(C)(=O)=O)c1	MCF10A rereplic 2.3µM
CCOC(=O)c1c(-c2ccccc2)csc1NC(=O)/C(C#N)=C/c1ccc(OC)c(OC)c1	MCF10A rereplic inconclusive
Cc1cc(F)ccc1NS(=O)(=O)c1c(C(=O)N2CCOCC2)c(C)n(C)c1C	none
CCOP(=O)(OCC)c1nc(-c2cccc3ccccc23)oc1NCc1ccc(OC)cc1	MCF10A rereplic inconclusive, HT1080 IDH1KD tx inconclusive, HT1080NT lethal inconclusive, SW480 rerep 18µM
